Sampled rows, rich in hits. Any-hit rate of the full collection: about 2.4%.
FEN1 inh = inhibitors of human flap endonuclease 1; P39748; Recombinant FEN1 flap cleavage, fluorescence, 15 min; Potency, µM (highest dose often 114 µM), without a hit: top-dose activity change, negative = inhibition, most hits filed as inhibitors; 0.35% of 390,000 active; AID 588795; further: potency means the concentration at half of the fitted maximal effect; on the % scale 0 is the no-effect control and ±100 the full control effect; nearly all actives have a fitted effect of over 65% in size
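With each library titrated from low to high concentration, compounds met 10 nM FEN1 for 15 min at room temperature before 50 nM substrate was added; readings at 0 and 15 min fed four-parameter Hill curve fits.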
POLB inh = DNA polymerase beta (human) inhibition; 1.3% of 340,000 active; P06746; Potency, µM (titrated, usually from 114 µM), inactives show top-dose activity change, negative = inhibition, most hits filed as inhibitors; Pol beta primer extension/strand displacement, fluorescence kinetic; further: potency means the concentration at half of the fitted maximal effect; on the % scale 0 is the no-effect control and ±100 the full control effect
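Homogeneous kinetic assay of primer extension and strand displacement by 10 nM Pol beta, preincubated 15 min at room temperature with compound before 50 nM substrate (final) was added. Read at 0 and 10 min; four-parameter Hill fit.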
Pol eta inh-1 = inhibitors of human DNA polymerase eta | 1.2% of 390,000 active | AID 588591 | recombinant Pol eta, fluorescent DNA replication assay | Potency, µM (doses to about 114 µM), for the others: at the highest dose activity change, negative = inhibition, actives largely listed as inhibitors; further: potency means the concentration at half of the fitted maximal effect; on the % scale 0 is the no-effect control and ±100 the full control effect
Target sequence (Q9Y253 whole entry, looked up): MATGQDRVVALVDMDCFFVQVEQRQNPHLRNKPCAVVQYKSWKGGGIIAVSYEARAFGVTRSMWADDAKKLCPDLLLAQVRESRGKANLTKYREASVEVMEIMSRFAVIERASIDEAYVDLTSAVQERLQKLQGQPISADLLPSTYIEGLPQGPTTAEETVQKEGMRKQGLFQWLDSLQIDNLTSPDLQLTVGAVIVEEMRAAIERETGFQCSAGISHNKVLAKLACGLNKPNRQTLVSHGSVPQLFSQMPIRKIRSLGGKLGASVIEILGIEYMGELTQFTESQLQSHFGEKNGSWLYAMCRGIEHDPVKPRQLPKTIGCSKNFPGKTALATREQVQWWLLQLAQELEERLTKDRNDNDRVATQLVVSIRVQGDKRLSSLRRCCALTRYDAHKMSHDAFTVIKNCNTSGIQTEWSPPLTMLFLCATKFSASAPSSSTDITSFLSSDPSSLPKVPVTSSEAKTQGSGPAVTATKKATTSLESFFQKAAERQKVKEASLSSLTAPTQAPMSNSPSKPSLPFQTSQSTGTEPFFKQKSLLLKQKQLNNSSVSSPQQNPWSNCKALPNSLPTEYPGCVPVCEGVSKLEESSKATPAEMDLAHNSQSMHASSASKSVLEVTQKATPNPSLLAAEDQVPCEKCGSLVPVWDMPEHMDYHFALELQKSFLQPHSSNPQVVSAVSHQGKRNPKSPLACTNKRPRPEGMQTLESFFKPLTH
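Pol eta at 10 nM preincubated with compounds 15 min at room temperature; reaction started with fluorescent substrate (50 nM final) and read kinetically at 0 and 10 min.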
Pol kappa inh-1 = blocks human DNA polymerase kappa activity | Potency, µM (series often up to 107 µM), inactives show at the highest dose activity, negative = inhibition, hits mostly inhibitors | AID 588579 | Q9UBT6 | 0.53% of 400,000 active | purified Pol kappa, fluorescent DNA synthesis assay, 10 min; further: potency means the concentration at half of the fitted maximal effect; on the % scale 0 is the no-effect control and ±100 the full control effect
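First, compounds were pin-transferred onto 10 nM Pol kappa. After 15 min at room temperature, substrate was added to 50 nM final. Fluorescence was then measured kinetically at 0 and 10 min.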
WRN helicase inh = inhibitors of human WRN helicase. Potency, µM (top dose mostly 114 µM), for the others: at the top dose activity change, negative = inhibition, usual class: inhibitors. 0.46% of 360,000 active. AID 651768. Q14191. WRN helicase unwinding, fluorescent forked duplex, kinetic; further: potency means the concentration at half of the fitted maximal effect; on the % scale 0 is the no-effect control and ±100 the full control effect; nearly all actives have a fitted effect of over 55% in size
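Primary qHTS, 1536-well format. 20 nM WRN + compound, 15 min RT; start with 100 nM forked fluorophore/quencher duplex, 2 mM ATP (final); kinetic read ex 525/em 598 nm.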
POLI inh = DNA polymerase iota (human) inhibition; Pol iota fluorescent replication assay, 10 min; Q9UNA4; AID 588590; 1% of 390,000 active; Potency, µM (doses to about 115 µM), without a hit: top-dose activity, negative = inhibition, usual class: inhibitors; further: potency means the concentration at half of the fitted maximal effect
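Pol iota at 10 nM preincubated 15 min with compounds at room temperature; reaction started with fluorescent substrate, 50 nM final. Fluorescence read kinetically at 0 and 10 min; buffer-only wells as negative control.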
GALK inh confirm = galactokinase (human) inhibition, confirmation; shares compounds with Pol eta inh-1; purified GALK, Kinase-Glo ATP depletion luminescence; Potency, µM (series often up to 115 µM), for the others: at the highest dose activity, negative = inhibition, actives largely listed as inhibitors; 70% of 150 active; AID 2015
Redox cycling = redox cycling activity in phenol red-HRP assay | shares compounds with Pol eta inh-1 | Phenol red-HRP H2O2 redox cycling, absorbance 600 nm | Potency, µM (highest dose often 115 µM), for inactives: top-dose activity change, negative = H2O2 signal, usual class: inhibitors | 40% of 150 active | AID 2035
HEK293 viability = reduces HEK-293 cell viability in GALK counter-screen. HEK-293 viability, ATP luminescence (CellTiter-Glo), 24/48 h. 10% of 170 active. shares compounds with Pol eta inh-1. AID 2547. Potency, µM (titrated, usually from 46.1 µM), inactives show at the highest dose activity change, negative = cytotoxicity, hits mostly inhibitors; further: potency means the concentration at half of the fitted maximal effect; on the % scale 0 is the no-effect control and ±100 the full control effect
Pol kappa inh-2 = Pol kappa (human) inhibition, cherry-pick confirmation; shares compounds with Pol eta inh-1; 76% of 920 active; purified Pol-kappa, fluorescent strand-displacement substrate; Potency, µM, actives largely listed as inhibitors; further: potency means the concentration at half of the fitted maximal effect
Pol eta inh-2 = Pol eta (human) inhibition, cherry-pick confirmation | Pol eta primer extension, TAMRA/BHQ fluorescence, 10 min | Potency, µM, hits mostly inhibitors | shares compounds with Pol eta inh-1 | 64% of 2,600 active; further: potency means the concentration at half of the fitted maximal effect
An asterisk follows results filed as active; [ ] = another dose, or the depositor's remark. The call rests on the fitted dose curve; in most records, active means well fitted curve in the direction sought with a large enough effect; inconclusive means small, poorly fitted or top-dose-only effect, or another doubt; inactive means no such curve, though single readings can be large; an effect the other way counts as inactive or inconclusive.

What do the screens show for `Cc1oc(/N=C/c2cccc3ccccc23)c(C#N)c1C`?
FEN1 inh: -23%; POLB inh: 16%; Pol eta inh-1: 25µM*; Pol kappa inh-1: inconclusive; WRN helicase inh: inconclusive; POLI inh: 22µM*; Pol eta inh-2: 48*

How did O=C1NC(=S)NC1=Cc1ccco1 do in these assays?
FEN1 inh: 45µM*; Pol eta inh-1: 13µM*; Pol kappa inh-1: inconclusive; WRN helicase inh: -118%; POLI inh: inconclusive; Pol kappa inh-2: 34*; Pol eta inh-2: 76*

What do the screens show for `CCc1ccc(CNC(=O)Cc2ccc(NC(=O)N3CCSc4ncccc43)cc2)cc1`?
FEN1 inh: -4%; POLB inh: 1%; Pol eta inh-1: -11%; Pol kappa inh-1: 1%; POLI inh: 24%

How did CCOC(=O)c1cccc(-n2cccc2/C=C2\NC(=O)N(CC(=O)O)C2=O)c1 do in these assays?
FEN1 inh: 4%; Pol eta inh-1: -15%; Pol kappa inh-1: -2%; POLI inh: 41%

How did C=C1CC[C@@H]2[C@](C)(CCC[C@@]2(C)/C=C/[C@@H](O)C(C)(C)O)[C@H]1CC(=O)NCCS(=O)(=O)O do in these assays?
FEN1 inh: 13%; Pol eta inh-1: 18µM*; Pol kappa inh-1: inconclusive; WRN helicase inh: -11%; POLI inh: -10%; Pol eta inh-2: inconclusive

Results for Cc1ccc2c(c1)c(=O)c1ccccc1n2CCCC(=O)Nc1ccc(Cl)cc1C ?
FEN1 inh: -4%; POLB inh: inconclusive; Pol eta inh-1: 89µM*; Pol kappa inh-1: 2%; POLI inh: -12%; Pol kappa inh-2: inconclusive

How did O=C(O)C1CN(c2nc(Cl)ccc2[N+](=O)[O-])C1 do in these assays?
FEN1 inh: 3%; POLB inh: 35µM*; Pol eta inh-1: 20µM*; Pol kappa inh-1: -9%; WRN helicase inh: -13%; POLI inh: 15%; Pol kappa inh-2: 67*; Pol eta inh-2: 30*

Results for O=C(O)c1ccc(N/N=C/c2cc3ccccc3nc2Cl)cc1 ?
FEN1 inh: inconclusive; POLB inh: -28%; Pol eta inh-1: 45µM*; Pol kappa inh-1: -24%; WRN helicase inh: -10%[11.6 µM]; POLI inh: 10%; Pol eta inh-2: inconclusive

Results for Cc1cccc2c1-c1sc(C(=O)NCc3ccccc3Cl)cc1CO2 ?
FEN1 inh: 11%; POLB inh: 16%; Pol eta inh-1: -12%; Pol kappa inh-1: -3%; POLI inh: 11%

Results for CCCc1cc(=O)oc2cc(OCC(=O)NCc3cccs3)ccc12 ?
FEN1 inh: -3%; POLB inh: -22%; Pol eta inh-1: 4%; Pol kappa inh-1: 14%; WRN helicase inh: 1%; POLI inh: 20%

What do the screens show for `C=Cc1ccc(Cn2c(C(=O)O)c(CNCc3cc(OC)ccc3OC)c3ccc(C)cc32)cc1`?
FEN1 inh: -6%; POLB inh: -1%; Pol eta inh-1: -19%; Pol kappa inh-1: -8%; POLI inh: 22%

Results for C=Nc1ccc(/C=C/c2ccnc3ccccc23)cc1 ?
FEN1 inh: -20%; Pol kappa inh-1: -19%; POLI inh: 30%

How did Cc1nn(CCc2nn[nH]n2)c2nc(-c3ccc(C4CCCCC4)cc3)cc(C(F)(F)F)c12 do in these assays?
FEN1 inh: inconclusive; POLB inh: inconclusive; Pol eta inh-1: 45µM*; Pol kappa inh-1: -35%; WRN helicase inh: inconclusive; POLI inh: 29%; Pol eta inh-2: inconclusive

What do the screens show for `CCOC(=O)c1ccc(NC(=O)CN2C(=O)CC(c3ccc(C)c(C)c3)=Nc3ccccc32)cc1`?
FEN1 inh: -18%; POLB inh: 1%; Pol eta inh-1: 10%; Pol kappa inh-1: -1%; POLI inh: -20%

What do the screens show for `COc1cc(NC(=O)C2CC(c3c(F)cccc3Cl)=NO2)c(OC)cc1Cl` (stereo not drawn)?
FEN1 inh: 7%; POLB inh: 25%; Pol eta inh-1: -23%; Pol kappa inh-1: -1%; WRN helicase inh: -4%; POLI inh: 76%

What do the screens show for `Cc1cc2c(NC(=O)Nc3ccccc3)cccc2nn1`?
FEN1 inh: -6%; POLB inh: -2%; Pol eta inh-1: -10%; Pol kappa inh-1: 2%; WRN helicase inh: 0%; POLI inh: 133%

How did Cc1ccc(C(=O)N/C(=C/c2ccco2)C(=O)O)cc1 do in these assays?
FEN1 inh: -6%; POLB inh: 2%; Pol eta inh-1: -10%; Pol kappa inh-1: -18%; WRN helicase inh: -31%[57.1 µM]; POLI inh: 6%

How did COc1ccccc1-c1ccc(/C=C2\C=CC(=O)O2)o1 do in these assays?
FEN1 inh: inconclusive; POLB inh: -100%; Pol eta inh-1: 25µM*; Pol kappa inh-1: 35µM*; WRN helicase inh: inconclusive; POLI inh: 20µM*; Pol eta inh-2: 54*

Bioassay records as filed in PubChem BioAssay.
